# Source: PubChem (several laboratories)
# Compounds with a hit are over-represented: about 1.4% of the library has one in this group of screens.
# HDAC3 inhib – inhibitors of human histone deacetylase 3 | O15379 | recombinant HDAC3, fluorogenic peptide/trypsin coupled, fluorescence | inhibition, % at 8.3 µM | 320,000 tested, 0.15% active; in the data active = inhibition above about 26%, passing the limit was not always enough; inconclusive = no clear call, values can overlap the other calls
# Target sequence (O15379 whole entry, looked up): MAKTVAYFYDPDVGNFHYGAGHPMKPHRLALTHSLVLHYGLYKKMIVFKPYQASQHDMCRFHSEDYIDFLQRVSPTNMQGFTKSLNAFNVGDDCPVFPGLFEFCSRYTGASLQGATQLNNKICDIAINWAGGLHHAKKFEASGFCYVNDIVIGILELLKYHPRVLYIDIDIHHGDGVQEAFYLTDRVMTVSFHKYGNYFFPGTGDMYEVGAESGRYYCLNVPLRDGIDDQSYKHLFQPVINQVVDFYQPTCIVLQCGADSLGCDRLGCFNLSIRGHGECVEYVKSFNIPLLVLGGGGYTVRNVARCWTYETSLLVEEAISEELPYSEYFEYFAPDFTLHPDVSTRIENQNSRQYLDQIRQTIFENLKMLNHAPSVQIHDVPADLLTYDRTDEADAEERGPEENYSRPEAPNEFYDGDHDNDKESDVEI
# A3G deaminase – APOBEC3G (human) deaminase inhibition | recombinant A3G, ssDNA deamination FAM/TAMRA fluorescence | inhibition, % at 20 µM | 330,000 tested, 0.28% active | AID 493012;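 active = inhibition of at least 40% at 20 µM, with no more than 30% in the related APOBEC3A deaminase screen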;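 note: plate controls were DMSO wells with A3G for no effect and wells lacking A3G enzyme for full effect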
# LANA-H2A inh – blocks KSHV LANA binding to histone H2A/H2B; Q9QR71; cell-free LANA-H2A/H2B peptide, fluorescence polarization; inhibition, % (test concentration not listed); 320,000 tested, 0.6% active; in the data active = inhibition mostly above about 10%, no sharp cut-off; inactive = mostly below about 6.7%
# A3A deaminase – inhibitors of human APOBEC3A DNA deaminase. AID 493011. recombinant A3A, FAM/TAMRA ssDNA deamination fluorescence. 330,000 tested, 0.41% active. inhibition, % at 20 µM;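 active = at least 40% inhibition at 20 µM here, with at most 30% in a related deaminase screen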;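 note: plate controls were A3A with DMSO for no effect and wells lacking A3A enzyme for full effect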
# Target sequence (P31941 whole entry, looked up): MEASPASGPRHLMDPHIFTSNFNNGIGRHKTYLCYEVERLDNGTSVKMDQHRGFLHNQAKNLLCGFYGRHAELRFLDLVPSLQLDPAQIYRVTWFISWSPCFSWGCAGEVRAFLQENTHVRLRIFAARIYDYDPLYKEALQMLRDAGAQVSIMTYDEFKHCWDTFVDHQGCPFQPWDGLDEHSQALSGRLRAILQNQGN
# The depositor's hits bear a star; ? = inconclusive; / = no result shown; + = active, no number.
SMILES,HDAC3 inhib,A3G deaminase,LANA-H2A inh,A3A deaminase
O=C(N/N=C/c1c[nH]c2ccccc12)c1ccc(Br)cc1,11.3,-1.8,-1.4,-2.8
COc1ccc(NC(=O)CSc2nnc(Cc3ccccc3)c(=O)n2N)cc1OC,4.2,-4.1,2.5,0.8
CCOC(=O)[C@H]1[C@H]2COc3cc(OC)ccc3[C@@H]2N2C(=O)[C@@H](CO)NC(=O)[C@@]12C,3.6,-3.4,0.3,-1.5
CC(=O)C[C@@H](O)CC(=O)[C@@H]1OC(=O)CCCCCCCCc2ccccc21,-5.2,-0.1,9.2*,-1.4
O=C(NNC(=O)C1CCCN(c2ncccn2)C1)c1ccncc1 (stereo not given),-2.1,-3.7,11.6*,0.5
C[C@H](NC(=O)Cc1cccc2ccccc12)C(=O)NCc1ccccc1,-3.3,-6.1,16.4*,0.3
Cc1cc(O)c(-c2cc(O)c(C)cc2O)cc1O,-7.1,85.5*,-3.4,-2.1
C[C@H]1O[C@H]1P(=O)(O)O,/,-6.0,33.4*,-2.3
O=C(O)[C@H](Cc1ccccc1)NC(=O)C(c1ccccc1)(c1ccccc1)c1ccccc1,4.7,-15.1,-2.0,-0.5
CCCCCCCCCCCCCCCC[n+]1ccc(/C=N/O)cc1,9.1,3.8,12.8*,2.2
O=C(Nc1cccc(O)c1)c1cc(-c2ccccc2Cl)on1,-5.6,-1.3,1.4,0.9
O=C(C1COc2ccccc2O1)N1CCN(c2ccc([N+](=O)[O-])cc2)CC1 (stereo not given),-3.4,-3.9,-2.9,7.9
O=C(CSCc1cc(=O)[nH][nH]1)Nc1ccc(F)cc1,-0.1,-5.4,18.5*,-1.4
Oc1cc2ccccc2cc1-c1n[nH]c(=S)n1Cc1ccco1,-0.4,-0.7,4.1,-1.5
CC1=CC2=NC(=O)CC(C)(C(=O)N(CC(=O)NC3CCCC3)c3ccccc3C)N2C=C1 (stereo not given),-67.4,3.1,11.1*,4.4
Cc1csc(CCc2nc(C)cs2)n1,-1.5,-5.1,8.4*,-0.6
Cc1ccc(CSCC2Nc3ccc(C(=O)N4CCN(c5cccc(C)c5)C(C)C4)cc3NC2=O)cc1 (stereo not given),10.0,45.8*,0.8,-22.5
CCCCN(CCCC)CCNC(=O)c1cn(CC)c2ccc(S(=O)(=O)N3CCCC3)cc2c1=O,-3.0,-3.3,-3.7,0.1
O=C(Nc1ccccc1)OCc1cc(-c2ccccc2Cl)on1,3.6,-1.9,31.4*,-1.9
C=CCC[C@@H](Cc1ccc(F)cc1)C(=O)OC[C@@H](NC(=O)[C@@H](CC=C)CC(=O)N[C@@H](CO)Cc1ccccc1)C(C)(C)C,18.1,-4.9,-2.0,-0.9
O=C(C[C@H]1C/C=C\CCC(=O)OC[C@H]2CCCN2C1=O)NCCO,?,-2.4,-0.2,0.6
COc1cccc([C@@H]2CC=C(C(=O)O)[C@H](c3cccc(Cl)c3)N2S(=O)(=O)c2ccc(C)cc2)c1,12.6,-7.4,2.3,-3.4
Cc1cccc(N2CCN(C(=O)c3ccc4c(c3)NC(=O)C(CSCc3ccc(F)cc3)N4)CC2C)c1 (stereo not given),8.1,8.5,5.5,-28.6
Cc1ccc(S(=O)(=O)n2ccc(OC(=O)c3cccs3)n2)cc1,89.8*,-7.8,4.2,-5.3
CS(=O)(=O)c1ccc(C(=O)CN2C(=O)NC3(CCCc4ccccc43)C2=O)cc1 (stereo not given),-4.0,-1.6,17.0*,1.4
SMILES,HDAC3 inhib,A3G deaminase,LANA-H2A inh,A3A deaminase
CCCc1ccc(C(=O)CCC(=O)O)cc1,-3.1,-5.4,+,-5.0
O=C(N/N=C\c1c[nH]c2ccccc12)c1ccc(O)cc1,4.3,-6.4,73.6*,-2.5
CCN(c1ccccc1)S(=O)(=O)c1cc(NC(=O)CN2CCN(C)CC2)ccc1Cl,-1.7,-6.6,-1.8,-3.6
COC(=O)[C@@]12CCCN1[C@H](c1ccc(-c3cccc(Cl)c3)c(OC)c1)[C@H]1C(=O)N(C)C(=O)[C@H]12,4.8,-9.1,1.3,-4.1
Cc1cc2cc(CNC(=O)c3cccs3)ccc2n1C,8.5,-6.3,78.2*,-2.7
Fc1c(F)c(F)c(N/N=C/c2c[nH]c3ccccc23)c(F)c1F,32.1*,-6.7,-2.6,-0.8
CCC(=O)Nc1ccc(N2CCOCC2)c(S(=O)(=O)Nc2ccc(Cl)cc2)c1,16.0,37.1,0.4,1.8
O=C(c1ccccc1)n1nnc2ccccc21,96.2*,-0.4,3.2,0.3
Cn1c(=NC(=O)C2=NNC(=O)CC2)sc2ccccc21,6.0,-4.3,15.4*,0.0
CC(=O)Nc1ccc(C(=O)OCCCOC(=O)c2ccc(NC(C)=O)cc2)cc1,-0.8,-8.2,-1.1,-0.5
Cc1cc(C)c(S(N)(=O)=O)c(C)c1N(C)S(=O)(=O)c1ccc(Cl)cc1,-5.0,-4.2,12.3*,-4.9
Cc1ccc(OCC(=O)N(C)CC(=O)Nc2ccc(Cl)c(C(F)(F)F)c2)c([N+](=O)[O-])n1,10.3,-7.9,104.8*,-3.7
COC(=O)CCC(=O)N1CCCC(N2CCN(c3ccc(OC)cc3)CC2)C1 (stereo not given),2.0,-7.1,-6.3,-1.4
O=C(NCc1ccncc1)C(=O)NCc1ccncc1,4.5,-1.1,-1.2,-1.6
CN(C)c1ccc(/C=N/NC(=O)CNC(=O)c2ccc3c(c2)OCCO3)cc1,-27.9,-5.0,24.7*,-3.7
CCCCCCCCCCCCCCCC[n+]1ccc(C(N)=O)cc1,9.5,37.7,9.7,35.0
C=CC[C@H](CC(=O)NCCO)C(=O)N[C@H](C)COC(=O)[C@@H](CC=C)Cc1ccc(F)cc1,2.0,-0.3,13.7*,0.9
CCOc1ccccc1C(=O)NC(C(=O)N(C)Cc1ccc2c(c1)OCO2)C(C)C (stereo not given),/,-5.9,/,1.6
CC(=O)c1ccccc1NC(=O)COC(=O)Cc1cccc(C(F)(F)F)c1,19.1,-3.9,3.0,-1.3
Oc1ccc(-c2n[nH]c(=S)n2Cc2ccco2)cc1,5.1,49.4*,1.4,-1.1
Cc1ccc(CNS(=O)(=O)c2ccc([N+](=O)[O-])cc2)cc1,2.3,-1.8,-1.8,2.7
COc1ccc(S(=O)(=O)N(C)C[C@H]2Oc3c(NC(=O)C4CCCCC4)cccc3C(=O)N([C@H](C)CO)C[C@@H]2C)cc1,0.1,-5.4,3.3,1.8
COc1ccc(CCNCC(O)COc2cccc(C(C)=O)c2)cc1OC (stereo not given),4.2,-4.6,-4.4,-2.9
Brc1cccc(-c2n[nH]c(-c3ccccc3)n2)c1,5.0,0.7,17.5*,0.9
O=c1cnc2ccccc2n1Cc1ccc(Br)cc1,4.7,-2.3,-3.5,-4.2
SMILES,HDAC3 inhib,A3G deaminase,LANA-H2A inh,A3A deaminase
COc1ccc([C@H]2CC(=O)C=C(c3cc4ccccc4s3)C2)cc1OC,4.1,-8.6,-2.2,0.3
CCOC(=O)c1c(C)[nH]c(C(=O)OCC(=O)N2CCN(S(=O)(=O)c3ccc(C)cc3C)CC2)c1C,5.7,-3.8,122.3*,-3.9
CCCCc1ccc(NC(=O)CSCc2cc(=O)[nH][nH]2)cc1,4.5,-5.4,-0.1,-0.6
Cc1ccc(NC(=S)NC2CCSc3ccccc32)cc1C (stereo not given),9.9,-0.3,-0.4,-2.0
Cc1cccc(NC(=O)COC(=O)Cc2cccc(C(F)(F)F)c2)c1C,-5.0,-2.8,+,3.1
COc1cccc(C(=O)N2CCSC2=S)c1,36.8*,-6.1,-6.6,-16.9
COc1ccc(C2=Nn3c([n+](C)c4ccccc43)SC2)cc1,31.2*,-3.2,3.8,0.9
COc1ccc(C(=O)N2CCSC2=S)cc1OC,?,-2.2,-0.5,0.6
COc1ccc(Nc2ccc(C(F)(F)F)cc2[N+](=O)[O-])cn1,13.0,1.7,-0.7,0.5
CCSc1nnc(NC(=O)CN2C(=O)N(C)C3(CCCCC3)C2=O)s1,/,-8.7,/,2.0
